Legend:
Type in all cases: functional
[1] = test system: Plasmodium falciparum; assay: GSK_TCMDC: Inhibition of Plasmodium falciparum 3D7 in whole red blood cells, using parasite LDH activity as an index of growth. Test compounds present at 2uM
[2] = test system: Plasmodium falciparum; assay: GSK_TCMDC: Inhibition of Plasmodium falciparum Dd2 in whole red blood cells, using parasite LDH activity as an index of growth. Test compounds present at 2uM
[3] = test system: HepG2; assay: GSK_TCMDC: Percent inhibition of human HepG2 cell line. Test compounds present at 10uM.

Row | SMILES | Inhibition [1] [%] | Inhibition [2] [%] | Inhibition [3] [%]
1 | Cn1c(Nc2cc(C(C)(C)C)on2)nc2cc(Nc3ccnc(Nc4cccc(CS(C)(=O)=O)c4)n3)ccc21 | 99 | 94 | 63
2 | O=C(Nc1ccc(F)c(C(F)(F)F)c1)N[C@H]1CCN(CCCCCNC(=O)C2CC2c2ccc(Cl)c(Cl)c2)C1 (some centres undefined) | 90 | 0 | 46
3 | CCOc1cc(C)ccc1C1CCN(CCN2CCC(CNC(=O)c3ccc(-c4ccc(C(F)(F)F)cc4)cc3)CC2)CC1 | 98 | 89 | 53
4 | COc1cc2c(cc1OC)CN(CCc1ccc(NC(=O)c3cc4cc(Cl)ccc4[nH]3)cc1)CC2 | 90 | 6 | 3
5 | CCCCc1cc(N2CCC(NC(C)=O)C2)nc(Nc2ccc(C)cc2)n1 (centres undefined) | 95 | 1 | 2
6 | COc1ccc2nccc([C@@H](O)CN3CCC(NC(=O)c4nc(Cl)c(Cl)c(N)c4Cl)CC3)c2c1.CS(=O)(=O)O | 87 | 17 | 16
7 | CCCCOP(=O)(COc1ccc(CCN(CC(O)COc2cccc3[nH]c4ccccc4c23)CC(O)COc2cccc3[nH]c4ccccc4c23)cc1)C1CCCCC1 (centres undefined) | 89 | 92 | 7
8 | Cc1cccc2nc(-c3cccc(-c4ccc(NC(=O)CS(C)(=O)=O)cc4)c3)[nH]c12 | 85 | 8 | 3
9 | O=C(Nc1ccc(OC(F)(F)F)cc1)Nc1ccc([N+](=O)[O-])cc1 | 100 | 100 | 41
10 | CCOC(=O)C1CCN(CCCNC(=O)/C(=C/C=C/c2cc3cc(Cl)c(Cl)cc3[nH]2)OC)CC1 | 87 | 78 | 23
11 | Cc1nnsc1C(=O)Nc1ccc(-c2cccc(-c3nc4cc(F)ccc4[nH]3)c2)cc1 | 96 | 27 | 44
12 | CCCCCCN1CCC(NCc2ccc(C)cc2)CC1.O=C(O)C(F)(F)F | 93 | 4 | 16
13 | O=C(NCCCCN1CC=C(c2ccc3c(c2OCc2ccccc2)CCCC3)CC1)c1ccc(-c2ccc(C(F)(F)F)cc2)cc1 | 97 | 82 | 19
14 | O=C(NC1CCN(Cc2ccccc2)CC1)c1ccc(-c2nc3cc(Cl)c(F)cc3[nH]2)cc1 | 100 | 100 | 13
15 | COc1ccc2nccc(N(C)CC3(O)CCC(NCc4ccc5c(n4)NC(=O)CS5)CC3)c2n1.Cl (centres undefined) | 98 | 23 | 1
16 | N#Cc1c(N2CCCCCC2)nc(N)c2c(N)nc3c(c12)CC(=O)N3c1ccc(F)cc1 | 97 | 91 | 0
17 | COc1ccc(OCC(=O)Nc2cc(-c3nc4ccccc4[nH]3)ccc2Cl)cc1 | 94 | 33 | 18
18 | CC(C)C1C(O)=C(c2ccc3ccccc3c2)C(=O)N1Cc1ccsc1 (centres undefined) | 88 | 82 | 11
19 | Cc1c(N)ccc2[nH]c(-c3ccc(N)cc3)nc12 | 97 | 40 | 0
20 | COc1ccccc1CCNc1ncc(F)c(N[C@@H](Cc2ccccc2)C(=O)NCCc2ccccc2)n1.O=C(O)C(F)(F)F | 90 | 83 | 7
21 | CC(C)(C)[C@@H](Nc1ccc(C#N)c2ccccc12)C(=O)NC1(Cc2ccc(O)c(Br)c2)CCCC1 | 84 | 16 | 2
22 | O=[N+]([O-])c1cccc(NC(=S)N2CCCN(Cc3ccc(F)cc3F)CC2)c1 | 99 | 98 | 5
23 | Cc1cccc(OC2CCN(c3ncc(C(=O)NCCCN4CCCC4=O)cc3Cl)CC2)c1 | 96 | 95 | 7
